These results are taken from PubChem BioAssay.

Calls of active or inactive are those of the source. Unless noted, no rule for the calls is given here.

Test [1] relates to Wnt5a (protein binding on small-molecule microarray). As to the kind of experiment: Wnt5a binders on small-molecule microarray, primary screen, biophysical, 635/667 nm fluorescence (AID 1142).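 Also: fluorescence read at 667 nm with signal to noise per printed feature.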 The settings on record: 635 nm fluorescence, higher = more signal.
Test [2] in a line: cell viability in Huh7 cells, primary screen, cytotoxicity control for HCV replication inhibitor project, CellTiter-Glo luminescence, basal, 48 h (AID 1143).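 Also: Huh7 hepatoma cells carrying a hepatitis C replication reporter with no stimulus; test concentration not given here.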 The following applies: Huh7 HCV replicon, higher = more signal, called active from +8 up or from −8 down. (In general: In ATP-based viability assays light output follows the ATP content of the culture.)
Test [3] can be described thus: P. aeruginosa biofilm formation inhibitors, primary screen, PAO1 strain, BacTiter-Glo luminescence, LB-PBS (AID 1144). The settings on record: 12 h, higher = more signal.
Test [4] can be described thus: CREB reporter modulators without forskolin, primary screen, cell-based, PC12, CRE-LacZ reporter, unstimulated (AID 1145). The following applies: no forskolin, luminescence, 4.5 h, higher = more signal, called active from +8 up or from −8 down.
Test [5] is described as follows: CREB reporter modulators under forskolin, primary screen, cell-based, PC12, CRE-LacZ reporter, forskolin-stimulated (AID 1146).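 Also: PC12 cells with 6xCRE LacZ reporter stimulated by forskolin 10 µM; beta-galactosidase reporter signal reflecting CREB driven transcription.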 The following applies: luminescence, 4.5 h, higher = more signal, called active from +8 up or from −8 down.
Test [6] addresses Streptavidin (Streptomyces avidinii) (UniProt P22629). Description: streptavidin binders on small-molecule microarray, primary screen, artefact control for SMM compound annotation, biophysical, 635/667 nm fluorescence (AID 1147).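 Also: signal reflects streptavidin binding to arrayed compounds as a control protein.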 The following applies: streptavidin binding, higher = more signal.
Test [7] can be described thus: small-molecule binders of probe aInhba, primary screen, biochemical, small-molecule microarray, 635/667 nm fluorescence (AID 1148).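 Also: score merges 667nm spot fluorescence with signal-to-noise for antibody binding to printed compounds.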 The settings on record: higher = more signal.
The target of test [8] is Torsin-1A (Homo sapiens) (UniProt O14656). As to the kind of experiment: torsin A binders from cell lysate, primary screen, small-molecule microarray, wild-type, 635/667 nm (AID 1149). The following applies: COS7 hTOR1A-WT lysate, 635 nm fluorescence, higher = more signal.
The target is the same in test [9]. Description: small-molecule binders of mutant TOR1A in lysate, primary screen, cell lysate, small-molecule microarray, COS7 lysate, 635/667 nm fluorescence (AID 1150).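 Also: score pools 667 nm emission and signal to noise measuring lysate protein binding.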 The following applies: COS7 hTOR1A mutant lysate, 635 nm fluorescence, higher = more signal.
Test [10] deals with Sonic hedgehog protein (Shh). As to the kind of experiment: small-molecule binders of Shh protein, primary screen, biochemical, small-molecule microarray, 635/667 nm fluorescence (AID 1151).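 Also: Shh protein binding to compounds spotted on small-molecule microarray slides; score combines spot fluorescence intensity with signal-to-noise across triplicate slides.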 The following applies: small-molecule microarray binding, 635 nm fluorescence; higher = more signal.
Test [11] can be described thus: E. coli DRC41 culture turbidity changes, primary screen, E. coli filamentation inducer project, strain DRC41, OD650, 48 h (AID 1152).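 Also: E. coli MC1000 strain DRC41 lacking acrAB efflux pump and sulA.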 The settings on record: E. coli DRC41 (acrAB sulA), higher = more signal, called active from +8 up or from −8 down.
Test [12] in a line: small-molecule binders of probe aLefty1, primary screen, biochemical, small-molecule microarray, 635/667 nm fluorescence (AID 1153).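 Also: score merges spot fluorescence with signal-to-noise ratio from the scanned slide images.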 The settings on record: higher = more signal.
Test [13] is described as follows: PSAC antagonists in infected red cells, primary screen, cell-based, P. falciparum Indochina, OD700, 1 h (AID 1154). The settings on record: P. falciparum Indochina infected RBC osmotic lysis, higher = more signal, called active from +8 up or from −8 down.
Test [14] is described as follows: PSAC antagonists in infected red cells, primary screen, cell-based, P. falciparum Indochina, OD700, 2 h (AID 1155).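 Also: lysis reports solute entry through the parasite surface anion channel PSAC; channel blockers reduce lysis of infected cells.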 The following applies: P. falciparum Indochina infected erythrocytes, osmotic lysis OD700; higher = more signal, called active from +8 up or from −8 down.
Test [15] can be described thus: osmotic lysis modulators in infected erythrocytes, primary screen, PSAC antagonist project, cell-based, P. falciparum Indochina, OD700, 3 h (AID 1156). The settings on record: higher = more signal, called active from +8 up or from −8 down.
The nature of test [16]: PSAC antagonists in infected red cells, primary screen, cell-based, P. falciparum Indochina, OD700, 18 h (AID 1157). The following applies: P. falciparum Indochina infected erythrocytes, osmotic lysis OD700, 18 h; higher = more signal, called active from +8 up or from −8 down.
A short description of test [17]: modulators of S6 phosphorylation in cells, primary screen, cell-based, A549, cytoblot, luminescence, serum-stimulated (AID 1158).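 Also: serum-stimulated A549 lung adenocarcinoma cells; signal is phosphorylated S6 detected by cytoblot immunostaining with HRP secondary.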 The following applies: A549 phospho-S6 cytoblot, 5 h, higher = more signal.
For test [18], the target named is NADPH oxidase 2 (Homo sapiens) (UniProt P04839). Description: NOX2-dependent H2O2 signal modulators, primary screen, NOX inhibitor project, cell-based, HEK293-NOX2, PMA-stimulated, Amplex Red fluorescence (AID 1159). Also: test concentration not given here. The settings on record: 45 min, higher = more signal, called active from +8 up or from −8 down.
Test [19] has as its target NADPH oxidase 4 (Homo sapiens) (UniProt Q9NPH5). As to the kind of experiment: NOX4-dependent H2O2 signal modulators, primary screen, NOX inhibitor project, cell-based, HEK293-NOX4, tetracycline-induced, Amplex Red fluorescence (AID 1160). The settings on record: 45 min, higher = more signal, called active from +8 up or from −8 down.
Test [20] addresses NADPH oxidase 5 (Homo sapiens) (UniProt Q96PH1). Description: NOX5-dependent H2O2 signal modulators, primary screen, NOX inhibitor project, cell-based, HEK293-NOX5, Amplex Red fluorescence (AID 1161). The following applies: HEK293-NOX5, ionomycin, 45 min, higher = more signal.

Sequence of Streptavidin (Streptomyces avidinii) (P22629 whole entry, looked up): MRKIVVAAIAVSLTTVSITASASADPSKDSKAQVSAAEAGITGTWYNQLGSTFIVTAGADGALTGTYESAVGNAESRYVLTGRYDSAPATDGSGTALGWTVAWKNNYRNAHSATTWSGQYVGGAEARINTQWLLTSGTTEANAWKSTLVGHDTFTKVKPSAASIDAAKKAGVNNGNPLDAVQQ
Sequence of NADPH oxidase 4 (Homo sapiens) (Q9NPH5 whole entry, looked up): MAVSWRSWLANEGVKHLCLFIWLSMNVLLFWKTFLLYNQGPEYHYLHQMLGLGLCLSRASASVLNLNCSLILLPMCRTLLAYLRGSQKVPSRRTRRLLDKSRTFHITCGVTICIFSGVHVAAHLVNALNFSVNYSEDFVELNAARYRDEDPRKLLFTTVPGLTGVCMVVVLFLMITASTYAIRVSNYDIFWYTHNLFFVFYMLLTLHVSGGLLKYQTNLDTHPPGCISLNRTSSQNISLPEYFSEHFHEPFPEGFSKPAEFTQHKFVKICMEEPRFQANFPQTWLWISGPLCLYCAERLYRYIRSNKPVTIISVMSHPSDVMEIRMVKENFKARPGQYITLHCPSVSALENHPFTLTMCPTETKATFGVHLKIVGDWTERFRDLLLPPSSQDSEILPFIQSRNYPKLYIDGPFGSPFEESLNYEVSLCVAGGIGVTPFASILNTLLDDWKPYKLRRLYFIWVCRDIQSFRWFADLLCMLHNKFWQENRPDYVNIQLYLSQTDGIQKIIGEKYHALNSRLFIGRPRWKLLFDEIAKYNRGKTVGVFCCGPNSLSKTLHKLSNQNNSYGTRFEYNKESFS
Sequence of Torsin-1A (Homo sapiens) (O14656 whole entry, looked up): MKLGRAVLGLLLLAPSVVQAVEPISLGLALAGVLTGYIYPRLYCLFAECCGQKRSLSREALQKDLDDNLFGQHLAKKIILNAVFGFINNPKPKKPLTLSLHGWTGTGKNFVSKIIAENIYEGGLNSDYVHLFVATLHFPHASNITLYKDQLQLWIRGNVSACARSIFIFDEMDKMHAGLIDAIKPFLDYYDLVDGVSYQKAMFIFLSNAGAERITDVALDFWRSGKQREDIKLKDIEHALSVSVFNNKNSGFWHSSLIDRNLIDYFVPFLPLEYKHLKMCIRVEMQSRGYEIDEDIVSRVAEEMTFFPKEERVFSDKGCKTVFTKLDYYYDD
Sequence of NADPH oxidase 5 (Homo sapiens) (Q96PH1 whole entry, looked up): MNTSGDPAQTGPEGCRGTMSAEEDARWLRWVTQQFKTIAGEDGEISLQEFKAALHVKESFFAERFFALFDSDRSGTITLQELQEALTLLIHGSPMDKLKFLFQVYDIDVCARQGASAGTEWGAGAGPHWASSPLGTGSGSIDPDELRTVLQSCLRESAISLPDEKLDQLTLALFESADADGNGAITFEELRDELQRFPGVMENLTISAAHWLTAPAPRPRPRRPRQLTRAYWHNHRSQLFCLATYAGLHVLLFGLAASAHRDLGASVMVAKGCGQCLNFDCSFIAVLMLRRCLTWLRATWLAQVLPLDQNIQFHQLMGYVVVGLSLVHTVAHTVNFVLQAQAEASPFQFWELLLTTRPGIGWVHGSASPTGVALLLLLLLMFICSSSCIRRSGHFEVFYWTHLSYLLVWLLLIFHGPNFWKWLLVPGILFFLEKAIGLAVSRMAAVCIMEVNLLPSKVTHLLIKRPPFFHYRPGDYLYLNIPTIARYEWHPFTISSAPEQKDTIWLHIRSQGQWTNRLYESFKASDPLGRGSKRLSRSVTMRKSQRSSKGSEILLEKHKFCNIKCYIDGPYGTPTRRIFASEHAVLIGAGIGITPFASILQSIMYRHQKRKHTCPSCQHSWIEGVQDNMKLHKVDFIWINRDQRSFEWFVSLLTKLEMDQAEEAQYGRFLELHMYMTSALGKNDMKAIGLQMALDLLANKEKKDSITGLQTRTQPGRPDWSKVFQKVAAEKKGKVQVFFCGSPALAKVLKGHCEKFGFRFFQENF
Sequence of NADPH oxidase 2 (Homo sapiens) (P04839 whole entry, looked up): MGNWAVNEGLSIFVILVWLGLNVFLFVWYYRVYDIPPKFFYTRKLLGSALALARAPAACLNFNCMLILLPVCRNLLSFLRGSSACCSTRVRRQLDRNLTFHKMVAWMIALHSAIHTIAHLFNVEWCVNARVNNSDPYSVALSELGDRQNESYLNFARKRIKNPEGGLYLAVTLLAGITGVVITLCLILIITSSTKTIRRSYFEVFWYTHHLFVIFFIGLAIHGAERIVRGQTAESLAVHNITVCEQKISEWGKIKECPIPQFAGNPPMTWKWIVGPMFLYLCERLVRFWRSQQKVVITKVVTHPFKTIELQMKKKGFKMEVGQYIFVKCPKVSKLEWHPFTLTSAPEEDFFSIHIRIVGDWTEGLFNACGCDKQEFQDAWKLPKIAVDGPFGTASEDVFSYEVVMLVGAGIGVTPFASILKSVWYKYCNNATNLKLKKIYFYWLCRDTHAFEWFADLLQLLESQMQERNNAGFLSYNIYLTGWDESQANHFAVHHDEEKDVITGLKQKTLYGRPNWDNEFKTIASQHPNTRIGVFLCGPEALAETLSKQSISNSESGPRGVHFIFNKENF

Regarding `C=CC1c2cc(O)c(OC)cc2CCN1C` (stereo not given), the composite z-score is -0.148 in [1]; -0.0377 in test [6]; -0.0695 in test [7]; -0.45 in the test with Torsin-1A (Homo sapiens) [8]; -0.231 with Torsin-1A (Homo sapiens) [9]; -0.881 in test [10]. Also, the composite z-score in test [12] is -0.101. For the same molecule, the z-score in test [2] was 0.235 (inactive); in [3], 0.51 (inactive); in test [4] it was 0.182 (inactive); in test [5] it was -0.439 (inactive); in [11] it was -0.664 (inactive); in test [13] it was 0.994 (inactive). Besides, the z-score in test [14] was -0.152 (inactive); in test [15], -0.969 (inactive); in [16], -0.214 (inactive); in test [17] it was -0.466; in test [18] it was -4.27 (inactive); in test [19], -2.63 (inactive). In [20], this molecule came in with a z-score of -3.08.

On to `COc1ccc(C(=O)Nc2cccc(CN3C(=O)[C@]4(O[C@H](CC(=O)N5Cc6ccccc6C[C@H]5CO)[C@@H]([Si](C)(C)c5ccc(OC)cc5)[C@@H]4C)c4ccccc43)c2)cc1`, for which the composite z-score was 0.711 in test [1]; -0.266 in [6]; 0.114 in test [7]; 0.671 in the test with Torsin-1A (Homo sapiens) [8]; 0.701 with Torsin-1A (Homo sapiens) [9]; 2.19 in test [10]. Moreover, in test [12], the composite z-score came out at 0.423. Further, the z-score in test [2] was -3.89 (inactive); in test [3] it was 0.269 (inactive); in test [4], -1.07 (inactive); in test [5], -0.442 (inactive); in [11], 1.66 (inactive); in [13] it was 4.02 (inactive). For the same molecule, the z-score in [14] is 1.49 (inactive); in test [15] it was 0.887 (inactive); in test [16], 1.04 (inactive); in test [17], 0.568; in test [18], 0.0795 (inactive); in [19], 0.701 (inactive). In [20], the z-score came out at 2.01.

Take `N#Cc1ccc(C(O)C2C=CC3C(=O)NC(=O)C3N2Nc2ccc(Cl)cc2Cl)cc1` (stereo not given): the composite z-score was -0.0844 in test [1]; 0.865 in test [6]; 0.104 in test [7]; -0.404 with Torsin-1A (Homo sapiens) [8]; 0.0924 with Torsin-1A (Homo sapiens) [9]; -0.855 in test [10]. Besides, in test [12], the composite z-score was found to be 0.243. Further, the z-score in test [2] was 0.199 (inactive); in test [3] it was -0.376 (inactive); in test [4], 0.629 (inactive); in test [5], -0.728 (inactive); in [11] it was -1.18 (inactive); in [13], 13.7 (active). Also, the z-score in test [14] was 2.42 (inactive); in [15], 2.15 (inactive); in test [16] it was 1.39 (inactive); in test [17], -1.29; in test [18] it was -1.23 (inactive); in test [19], -5.23 (inactive). Also, in test [20], the z-score is -2.75.

`CC(C)C(=C=CC[C@H](O)c1ccccc1OCCO)C[C@H](O)c1cc(Cl)cc(Cl)c1O`: the composite z-score was found to be 0.192 in test [1]; 0.855 in [6]; 0.0966 in test [7]; 0.786 with Torsin-1A (Homo sapiens) [8]; 1.06 with Torsin-1A (Homo sapiens) [9]; 1.85 in test [10]. In test [12], this molecule came in with a composite z-score of 0.199. The z-score in test [2] is -0.825 (inactive); in [3], -0.328 (inactive); in test [4], 14.6 (active); in [5], 1.59 (inactive); in [11] it was -0.279 (inactive); in test [13] it was 19.5 (active). In addition, the z-score in [14] is 4.2 (inactive); in test [15], -0.25 (inactive); in test [16], 1.44 (inactive); in test [17], -0.383; in test [18], -1.24 (inactive); in [19] it was -1.67 (inactive). Besides, the z-score in [20] was -1.88.

In the case of `CCCCN1CC=CC23O[C@@H]4/C=C\CCCOC(=O)C4[C@H]2C(=O)N(C(CO)C(C)C)[C@@H]3C1=O` (stereo not given in full), the composite z-score in [1] was -0.256; in test [6] it was -0.275; in test [7], 0.419; in the test with Torsin-1A (Homo sapiens) [8], -0.277; with Torsin-1A (Homo sapiens) [9], -0.455; in [10], 1.14. This molecule also gave a composite z-score in test [12] of -0.178. Also, the z-score is -0.352 (inactive) in test [2]; 1.3 (inactive) in test [3]; -0.22 (inactive) in test [4]; -0.182 (inactive) in [5]; -0.539 (inactive) in test [11]; 1.47 (inactive) in test [13]. The z-score was 0.701 (inactive) in test [14]; 0.434 (inactive) in [15]; 0.505 (inactive) in test [16]; -0.515 in test [17]; 1.71 (inactive) in test [18]; 0.808 (inactive) in test [19]. Also, in [20], the z-score was 1.69.
